Our source for the outcome values is PubChem BioAssay AID588773 (The Scripps Research Institute Molecular Screening Center, 2011).

Activity calls are given as the source filed them.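 The calls were made as follows: active = inhibition of plasma PAF acetylhydrolase at a set limit or more at 0.1 µM, with tenfold selectivity over all off-targets; inactive = inhibition below the limit or weaker selectivity.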

A short description of the assay: pPAFAH inhibition and serine hydrolase selectivity, late-stage follow-up, selectivity assay for pPAFAH inhibitor project, biochemical, gel-based, FP-Rh fluorescence, mouse, HTS hit compounds (AID 588773). As to conditions: gel-based competitive ABPP, proteome, MW 32 kDa protein, at 10 µM.

Consider `O=C(Oc1ccc([N+](=O)[O-])cc1)N1CCC(N2CCCCC2)CC1`, for which the compound was called inactive. Consider `CN(C)C(=O)Oc1noc2cc(Cl)ccc12`, for which the outcome was inactive.
